# From PubChem BioAssay
# 14-3-3 Bad PPI = inhibitors of 14-3-3 zeta/Bad binding, primary screen, biochemical, TR-FRET, bovine 14-3-3 zeta | AID 781, 2007 | inhibition, % at 21.7 µM | hit rate 0.71% among 220,000 | 14-3-3 protein zeta/delta (Bos taurus), P63103 | TR-FRET 14-3-3zeta/Dy647-pBad peptide displacement, 1 h;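 active means inhibition above about 70%, limit read from the data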;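 further: 0% = full 14-3-3 plus peptide FRET controls and 100% = background without 14-3-3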
# eIF4E 4G PPI = eIF4E–eIF4G protein interaction inhibitors, primary screen, biochemical, uHTS, TR-FRET, eIF4GI fragment | Eukaryotic translation initiation factor 4E (Mus musculus) + Eukaryotic translation … | TR-FRET eIF4E-eIF4GI(517-606) binding, 2 h | inhibition, % at 21.7 µM | hit rate 0.37% among 220,000;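 further: 0% = full FRET control wells and 100% = background wells lacking eIF4GI fragment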
# NCF1 inh = p47phox/p22phox peptide binding inhibitors, primary screen, biochemical, uHTS, NADPH oxidase regulatory subunit; hit rate 0.53% among 220,000; AID 1274, 2008; inhibition, % at 24.7 µM; fluorescence polarization, 2 h; Neutrophil cytosol factor 1 (Homo sapiens), P14598;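 further: 0% = p47phox with labelled peptide and 100% = labelled peptide alone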
# Target sequence (P14598 whole entry, looked up): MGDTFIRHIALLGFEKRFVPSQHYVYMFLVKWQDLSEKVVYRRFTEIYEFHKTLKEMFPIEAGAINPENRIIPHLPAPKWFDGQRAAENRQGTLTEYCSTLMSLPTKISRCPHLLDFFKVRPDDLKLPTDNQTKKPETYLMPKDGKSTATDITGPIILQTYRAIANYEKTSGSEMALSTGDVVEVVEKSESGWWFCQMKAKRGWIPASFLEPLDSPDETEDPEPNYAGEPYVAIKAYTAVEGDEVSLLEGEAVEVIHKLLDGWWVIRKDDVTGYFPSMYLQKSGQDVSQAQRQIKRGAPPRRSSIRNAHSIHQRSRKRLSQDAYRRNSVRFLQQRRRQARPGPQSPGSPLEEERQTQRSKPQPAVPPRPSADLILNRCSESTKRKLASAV
# UBC9 SUMO inh = inhibitors of in vitro SUMOylation cascade, primary screen, biochemical, HTRF, uHTS; HTRF SUMOylation assay, SAE1/SAE2 + UBC9; inhibition, % at 35 µM; hit rate 0.36% among 290,000; AID 2006, 2009; in the data active means inhibition above about 50%, passing the limit was not always enough
# Target sequence (P63279 whole entry, looked up): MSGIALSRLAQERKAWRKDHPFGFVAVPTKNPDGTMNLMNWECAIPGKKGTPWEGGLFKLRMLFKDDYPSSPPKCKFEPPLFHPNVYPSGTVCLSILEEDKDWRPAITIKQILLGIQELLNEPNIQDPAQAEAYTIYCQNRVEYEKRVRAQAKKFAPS
# * = called active by the depositor; . = no result given; ! = repeats disagree; [ ] = dose if it differs, or a comment. Most compounds without a hit are left out; they make up all but 1.3% or so of the library.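 How the source made its calls, unless noted: active means inhibition above about 30% (limit read from the data); inactive means the rest.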
SMILES,14-3-3 Bad PPI,eIF4E 4G PPI,NCF1 inh,UBC9 SUMO inh
CC(C)(C)c1ccc(S(=O)(=O)NCC(=O)N2CCN(Cc3ccccc3)CC2)cc1,.,.,.,-6
COc1cc(NC(=O)Cn2cnc3sc(C)c(S(=O)(=O)N4CCOCC4)c3c2=O)cc(OC)c1OC,.,.,.,0
O=C(O)C1Nc2c(O)cccc2C2C=CCC12 (configuration not stated),83*[fluorescence artefact?],48*[fluorescence artefact?],2,97*
COC(=O)c1cc(C(=O)OC)cc(N2C(=O)CC(NNC(=O)c3ccccc3Br)C2=O)c1 (configuration not stated),-2,3,-18,-2
COc1ccc(C2C(C(=O)c3ccccc3)=C(C)Nc3nc4ccccc4n32)cc1OC (configuration not stated),15,4,34*,19
Nc1ccccc1-c1nc2ccccc2s1,73*,10,-15,4
CCCCn1c(=O)[nH]c2nc3cc(N)ccc3nc2c1=O,-11,0,-13,98*
Cc1[nH][nH]c(=O)c1C(c1ccc(-c2cccc(C(=O)O)c2)o1)c1c(C)[nH][nH]c1=O,5,3,-11,88*
CSc1nc(=O)n2cccc(C)c2n1,97*[fluorescence artefact?],-4,-13,8
C1CCC(n2nnnc2CN2CCCC2)CC1,-3,-2,-6,0
CCCc1nc(-c2ccc(-c3ccc(F)cc3)cc2)no1,9,-3,-10,-9
CC(=O)Nc1ccc(S(=O)(=O)N/N=C/c2ccc(C)s2)cc1,-22,-7,-6,-11
Cc1ccc(-c2nn(C)c(=O)c3ccccc23)cc1CNC(=O)Cn1nc(-c2ccccc2)c2ccccc2c1=O,60,1,41*,31
CCOc1nc(NCc2ccco2)nc(Nc2ccc(OC)cc2)n1,-12,-1,-20,-2
O=C(C(c1ccccc1)c1ccccc1)N1CCN(c2ccccn2)CC1,-3,-3,-7,5
COc1ccc(N2CCN(C(C)C(=O)N3CCCC3)CC2)cc1 (configuration not stated),79*,10,-1,14
COc1ccc(-c2nc(SCC(=O)Nc3cc(C)on3)n[nH]2)cc1,-6,-3,-2,50*
COc1ccc(Cl)cc1NC(=O)C[n+]1cccc(C)c1,.,.,.,1
O=C(CC1C(=O)NCCN1C(=S)Nc1ccccc1)Nc1ccc2c(c1)OCCO2 (configuration not stated),-5,-6,-17,-4
Cn1nc(-c2ccccc2)c(CSc2ccccc2)c1Cl,.,.,139*,7
COCCCNC(=O)CN(c1cc([N+](=O)[O-])ccc1OC)S(C)(=O)=O,22,10,-1,17
Oc1oc(-c2ccccc2)nc1/C=N/c1ccccn1,-11,-5,-2,17
Cc1ccccc1NC(=O)CSc1nnc(-c2ccco2)c(-c2ccco2)n1,17,14,11,65*
CCN1C(=O)/C(=C/c2ccc(C)o2)N(C)C1=S,-6,5,-14,18
O=C(N/N=C/c1c(F)cccc1Cl)c1cc(C2CC2)[nH]n1,.,.,.,13
SMILES,14-3-3 Bad PPI,eIF4E 4G PPI,NCF1 inh,UBC9 SUMO inh
O=C(CN1CCOCC1)n1c2ccccc2c2ccccc21,75*,0,-11,-3
NS(=O)(=O)c1cccc(C(=O)NC2CCSc3ccccc32)c1 (configuration not stated),.,.,.,-9
Cc1ccc(S(=O)(=O)NCC(=O)N/N=C/c2ccccc2O)cc1,-16,4,0,11
Cc1c(C(=O)C(=O)N2c3ccccc3CC2C)c2ccccc2n1C (configuration not stated),-17,0,41*,2
Fc1ccccc1COc1ccc(Br)cc1CNCc1cccnc1,37,3,6,22
O=C(/C=C/c1ccncc1)c1ccc(NC(=O)c2ccccc2F)cc1,68,10,30*,70*
NS(=O)(=O)c1cc(C(=O)NC2CCSc3ccccc32)ccc1Cl (configuration not stated),.,.,.,73*
O=C(Nc1ccc(F)cc1)c1ccc(-n2ccnc2)nc1,86*,8,-3,-9
COc1ccccc1NS(=O)(=O)c1cccc(C(=O)N/N=C/c2ccc(C)o2)c1,-2,-2,-2,0
c1ccc(-c2nccc(-c3ccc(-n4cnc5ccccc54)cc3)n2)cc1,96*,-4,46*,5
Cc1ccc(C)c(S(=O)(=O)N2CCN(C(C)C(=O)Nc3ccccc3-c3ccccc3)CC2)c1 (configuration not stated),3,-9,-10,4
COc1ccc(C2=Nc3cccc4cccc(c34)N2)cc1,-13,-7,-20,22
Cc1ccc(-c2cc(C(=O)N/N=C/c3ccco3)n[nH]2)s1,1,5,-14,63*
O=C1/C(=C/c2ccco2)Oc2c1ccc(O)c2CN1CCCCC1,-9,7,-38,61*
Cn1cc(/C=C(\C#N)C(=O)Nc2cccc([N+](=O)[O-])c2)c2ccccc21,69,11,37*,-2
C/C(=C\C(=O)c1ccccc1)Nc1ccc2c(c1)OCO2,-3,-1,-9,-8
C=CCN(C(=O)CSC1=NC(=O)CN1C(C)=O)c1nc(C)c(-c2ccccc2)s1,-22,1,-4,-7
OCC[C@@H]1C[C@@H](O)[C@H](O)[C@]2(Cc3ccccc3CCO2)O1,.,.,.,13
Cc1cc(N2CCCC2)c(F)cc1/C=C\[N+](=O)[O-],-1,1,79*,15
COc1cc(OC)c(/C=N/NC(=O)c2ccncc2)cc1Br,-4,-1,-19,28
COc1ccc(Cc2nc(C(=O)Nc3ccc(OC)cc3)cs2)cc1,-8,11,-1,0
O=C(COC(=O)c1cccc([N+](=O)[O-])c1)NCC1CCCO1 (configuration not stated),-2,-2,-1,24
CCCCCc1ccc(OCCOCCn2c[n+](C)c3ccccc32)c(CCCCC)c1,91*,21,75*,-11
O=C(C(c1ccccc1)c1ccccc1)N1CCN(Cc2ccncc2)CC1,75*,-7,-7,0
O=C(C1CC1)N1CCC(c2nc(-c3ccc(S(=O)(=O)N4CCCC4)cc3)no2)CC1,26,-12,0,17
